Assay outcomes deposited in PubChem BioAssay by National Center for Advancing Translational Sciences (NCATS).
Only some compounds are listed: those with a hit (about 19% of all), similar ones and a draw of the others.
IL-1B inflam inh – blocks inflammasome-driven IL-1 beta release; THP-1 LPS/ATP IL-1B secretion, AlphaLISA, 16 h; hits give low values; hit rate 4.7% among 360,000; activity change, % at 57.5 µM; in the data active means activity change below about -50%; inconclusive means mostly about -30% to -49%; further: on the % scale 0 is the no-effect control and ±100 the full control effect
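THP-1 cells pretreated 1 hr with compounds (up to 57.5 uM final), then stimulated with LPS (250 ng/mL final) plus ATP (1.25 mM final); secreted IL-1B measured by AlphaLISA after 16 hr, decreased signal indicating inhibition.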
MCF10A rerep – DNA re-replication induction in MCF 10a cells; hit rate 2.9% among 350,000; MCF 10A DNA re-replication, Hoechst nuclear intensity, 48 h; AID 624296; Potency, µM (titrated, usually from 46.1 µM), without a hit: top-dose activity, positive = re-replication, hits mostly activators; further: potency means the concentration at half of the fitted maximal effect; % of control where 0% means no effect; nearly all actives have a fitted effect of over 50% in size
TDP1 cell CPT – growth inhibition of DT40 Tdp1-/-;hTDP1 cells with camptothecin (screen for TDP1 inhibitors); Potency, µM (highest dose often 46.2 µM), for the others: top-dose activity change, negative = growth inhibition, hits mostly inhibitors; hit rate 12% among 420,000; AID 686979; chicken DT40 Tdp1-/-;hTDP1 cells + 20 nM CPT, ATP luminescence, 48 h; further: potency means the concentration at half of the fitted maximal effect; on the % scale 0 is the no-effect control and ±100 the full control effect; nearly all actives have a fitted effect of over 55% in size
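Cell growth measured by CellTiter-Glo luminescence after a minimum 48 h, 37 C compound exposure with 20 nM CPT in Tdp1-knockout DT40 cells stably expressing hTDP1, seeded 400/well; qHTS titration format.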
SW480 rereplic – induces DNA re-replication in SW480 colon adenocarcinoma cells; SW480 DNA re-replication, Hoechst DNA content imaging, 48 h; hit rate 1.8% among 340,000; Potency, µM (highest dose often 46.1 µM), for the others: at the top dose re-replication activation, hits mostly activators; further: potency means the concentration at half of the fitted maximal effect; % of control where 0% means no effect; nearly all actives have a fitted effect of over 55% in size
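Readout is total intensity of Hoechst-stained nuclei, excited at 405 nm and collected at 500-530 nm. Compound treatment lasted 48 hr at 37 C in 5% CO2 before staining.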
Chronic BCR inh – inhibitors of chronic active B-cell receptor signaling | Potency, µM (titrated, usually from 46.1 µM), without a hit: at the top dose activity change, negative = inhibition, hits mostly inhibitors | AID 493014 | hit rate 0.05% among 340,000 | ABC-DLBCL IkBa-CBG/CBR reporter, luminescence ratio, 4 h; active means well fitted inhibition curve with a large enough effect in the signal ratio, with a control signal flat, not every such curve was filed as active; inconclusive means small, poorly fitted or top-dose-only effect, or effect the other way, or a change in a side signal; the % refers to the signal ratio;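 further: potency means the concentration at half of the fitted maximal effect; plate controls were basal doxycycline-induced cells for no effect and cells given 10 µM MG132 for full effect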
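TMD8 human ABC-DLBCL cells with doxycycline-inducible IκBα–green luciferase fusion and unfused red luciferase, in 0.5% FBS medium; compounds up to 46 uM, 4 h at 37C. Green/red luminescence ratio, filter-overlap corrected, fitted to concentration-response curves.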
TDP1 cell noCPT – qHTS for Inhibitors of human tyrosyl-DNA phosphodiesterase 1 (TDP1): qHTS in cells in absence of CPT. Potency, µM (top dose mostly 46.2 µM), without a hit: at the highest dose activity change, negative = growth inhibition, actives largely listed as inhibitors. DT40 Tdp1-/- hTDP1 cells, no CPT, ATP luminescence, 48 h. hit rate 15% among 420,000. AID 686978, 2013; further: potency means the concentration at half of the fitted maximal effect; on the % scale 0 is the no-effect control and ±100 the full control effect; nearly all actives have a fitted effect of over 55% in size
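A cellular qHTS used chicken DT40 cells lacking endogenous Tdp1 but carrying stably transfected human TDP1. Compounds were applied without camptothecin, and cell growth kinetics were judged by ATP-dependent luminescence after ≥48 hr.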
* = called active by the depositor; i = inactive; ? = inconclusive; · = no result shown; [ ] = another dose, or the depositor's remark. Unless noted, the call rests on the fitted dose curve; in most records, active means well fitted curve in the direction sought with a large enough effect; inconclusive means small, poorly fitted or top-dose-only effect, or another doubt; inactive means no such curve, though single readings can be large; an effect the other way counts as inactive or inconclusive.

SMILES | IL-1B inflam inh | MCF10A rerep | TDP1 cell CPT | SW480 rereplic | Chronic BCR inh | TDP1 cell noCPT
CS(=O)(=O)c1cccc(-c2nnc(NC(=O)c3ccc4ncsc4c3)o2)c1 | 2 | 3% | -8% | -6% | -10% | -2%
Cc1ccc(C2=NN=C(NC(=O)C(F)(F)F)SC2)cc1 | -82* | 2% | -6% | -5% | 0% | -9%
COc1ccccc1OCCn1c(=O)n(C)c2ccccc21 | -11 | 0% | -9% | 9% | ? | -18%
CCCn1c(=N)c(C(=O)NCC2CCCO2)cc2c(=O)n3cc(C)ccc3nc21 (stereo not given) | · | · | 0% | · | · | -18%
Cc1ccc(NC(=O)CSc2nnc(-c3nnn(-c4ccc(F)cc4)c3C)o2)cc1Br | · | · | ? | · | · | -13%
Cc1ccc(CN2CCN(C(=O)c3cccc4ccccc34)CC2)cc1 | ? | 3% | ? | 0% | ? | 23µM*
O=C1C(Cl)=C(Nc2ccccc2)C(=O)c2ccccc21 | -107* | 4.1µM* | 2.1µM* | ? | 4% | 2.9µM*
Cc1ccc(S(=O)(=O)CCC(=O)N(Cc2nnc(-c3ccc(Cl)cc3)o2)C2CC2)cc1 | -17 | -4% | ? | -1% | 0% | ?
Cc1ccc(CNC(=O)C(=O)NCC2CCCN2S(=O)(=O)c2cc(C)ccc2C)cc1 (stereo not given) | -10 | -17% | -7% | ? | ? | ?
COc1ccc(CCN2C(=O)CCC2(C)c2nnnn2-c2ccc3c(c2)OCCO3)cc1OC (stereo not given) | 12 | · | -29% | · | · | ?
COc1ccc(NCc2nnc(SCC(=O)Nc3nc(-c4ccccc4)cs3)n2-c2ccccc2)cc1 | 46 | 10µM* | 4.6µM* | ? | 4% | 23µM*
COc1ccc(CCNC(=S)NC2CCN(Cc3ccccc3)CC2)cc1 | ? | 9% | ? | -3% | -2% | 23µM*
CC(=O)O[C@H]1CC(C)(C)C(=C=C/C(C)=C/C=C/C(C)=C/C=C/C=C(C)/C=C/C=C(\C)C(=O)C[C@@]23O[C@]2(C)C[C@@H](O)CC3(C)C)[C@](C)(O)C1 | -63* | ? | 26µM* | ? | ? | ?
Oc1ccccc1CNCC12CC3CC(CC(C3)C1)C2 | -87* | -2% | ? | ? | 5% | ?
COc1ccc(C(=O)NCc2nc(-c3cccc(C)c3)no2)cc1OC | · | · | ? | · | · | 16µM*
O=C(CN1c2ccccc2Sc2ccccc21)NNC(=O)Nc1ccc(Cl)c(Cl)c1 | -92* | 16µM* | 0% | ? | ? | -46%
COc1cccc(CNS(=O)(=O)c2ccccc2Br)c1OC | 19 | -50% | ? | -22% | · | ?
CC(O)CNc1nc2c(c(=O)n(C)c(=O)n2C)n1CCc1ccccc1 (stereo not given) | 27 | 11% | ? | -3%[9.22 µM] | 1% | 16µM*
CCOC(=O)Cc1csc(SC(C)C(=O)NC2CCCCC2C)n1 (stereo not given) | 19 | 9% | -5% | -2% | -9% | -20%
O=C(O)c1ccc(NC(=S)NC(NC(=O)c2ccco2)C(Cl)(Cl)Cl)cc1 (stereo not given) | -11 | -1% | 0% | -7% | ? | 8%
CCCNc1nc2nc3ccccn3c(=O)c2cc1C(=O)NCCN1CCOCC1 | -25 | -1% | 11% | 11% | 3% | -11%
Cc1oc2cc3oc(=O)c(CCC(=O)NCCCN4CCCC4=O)c(C)c3cc2c1C | -25 | 9% | 15µM* | 4% | 6% | ?
O=C(CCC1N=C2c3ccccc3N=C(SCc3cccc(F)c3)N2C1=O)NC1CCCCC1 (stereo not given) | · | · | -11% | · | 0% | -21%
CCOc1ccc(-c2nnc(SCC(=O)Nc3ccc4c(c3)c3ccccc3n4CC)n2N)cc1 | -16 | 10µM* | ? | ? | ? | ?
CC(C)=CCCC(C)NC(=O)NC1CCCCC1 (stereo not given) | 5 | 0% | ? | 1%[9.22 µM] | ? | 16µM*
SMILES | IL-1B inflam inh | MCF10A rerep | TDP1 cell CPT | SW480 rereplic | Chronic BCR inh | TDP1 cell noCPT
Cc1ccc(-c2cnc(SCC(=O)N3CCCc4ccccc43)n2C)cc1 | -50* | -4% | -24% | -5% | 3% | -20%
O=C(NCC1CCCO1)C(c1cccs1)N(Cc1ccccc1)C(=O)c1ccc(-c2ccccc2)[nH]1 (stereo not given) | 0 | 26% | ? | 25% | 10% | 21µM*
COc1ccc(CCNC(=S)Nc2ccccc2)cc1 | 0 | 4% | ? | -1% | -27% | ?
COc1ccc(/C=C2/C(=O)ON=C2C)cc1Cl | -25 | ? | ? | ? | 2% | ?
Cc1cccc(OCC(=O)Nc2ccc3c(c2)nc(CCN2CCCCC2)n3C)c1 | -50* | -1% | -17% | -12% | 0% | -25%
COc1ccc(C2CC(C)(c3ccc(OC)cc3)Nc3ccccc3N2)cc1 (stereo not given) | -11 | ? | ? | ? | 15% | 15µM*
CCCCNC(=O)C1(C)CCC(=O)N1CCOC (stereo not given) | -4 | · | 1% | · | · | 1%
CCn1c(SCC(=O)N2CCN(c3ccccc3)CC2)nc2c(c1=O)SC(C)C2 (stereo not given) | -16 | -1% | ? | -4% | ? | 21µM*
COc1ccc(NC(=O)CSC2=Nc3ccccc3C3=NC(CCC(=O)NC4CCCCC4)C(=O)N23)cc1 (stereo not given) | · | · | ? | · | 9% | -26%
CC1CC(C)CN(CCCNC(=O)CN2C(=O)COc3ccc(S(=O)(=O)N4CCOCC4)cc32)C1 (stereo not given) | -14 | -1% | -7% | 28% | -13% | 25%
Cc1ccc2nc(-c3ccccc3)cc(C(=O)NCC(c3ccco3)N(C)C)c2c1 (stereo not given) | -10 | 4% | ? | -4% | 10% | ?
CCOC(=O)C=Nc1c(N)n(C)c(=O)n(C)c1=O | 16 | -9% | 0% | -3% | 5% | 2%
COc1ccc(N2C(=O)CC(c3ccccc3)CC2=O)cc1 | -5 | 6% | -3% | 6% | -1% | -12%
